Activity calls are given as the source filed them.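 Rule for the calls, unless noted: active = normalized viability below 100% at a tested concentration; inactive = the rest.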
Experiments:
[1] = drug combination growth inhibition, ovarian cancer – cell-based, oncology-focused library, rucaparib conditional, profiling panel (AID 1508598); details: patient-derived ovarian cancer cells, CellTiter-Glo viability, 144 h, stronger effect = lower value
[2] = liver-stage malaria parasite load reduction – cell-based, known kinase inhibitor set, luminescence, hepatoma host viability (AID 624392; call rule not given here;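 note: infected cells incubated roughly two days before readout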); details: Plasmodium liver stage in hepatoma cells, luciferase luminescence, concentration not given here; liver cell % of control: measured here: host liver cell viability; parasite % of control: stronger effect = lower value
[3] = altered dexamethasone sensitivity, NF-kB reporter, cell-based, luciferase, IL-1B stimulus (AID 624486; call rule not given here;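 for percent of negative control (+Dex): 100% = mean signal of vehicle control wells on the plate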); details: IL-1B + dexamethasone, luminescence; percent of negative control (+Dex): actives lie on both sides, concentration not given here; z-score: measured here: IL-1B alone, no Dex
[4] = C. elegans survival during P. aeruginosa infection – whole organism (AID 651566; call rule not given here;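 note: tested at 14 µM; sign flipped so higher z means a lower ratio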); details: C. elegans killed by P. aeruginosa, survival ratio
[5] = pro-inflammatory signaling induction in mouse macrophages – cell-based, murine, luminescence (AID 652131; call rule not given here); details: murine macrophage pro-inflammatory reporter, stronger effect = higher value
[6] = MELAS cybrid and Rieske KO viability enhancers – cell-based, MELAS cybrids, Rieske KO mouse fibroblasts, CellTiter-Glo, primary screen (AID 1508586;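 active = mean z-score across replicates of 1.96 or higher in either the MELAS or the Rieske mutant cell line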;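 note: z relative to plate mean and SD of compound and empty wells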); details: low glucose
[7] = galactose survival enhancers in mitochondrial complex I cybrids – cell-based, galactose medium, ATP luminescence, primary screen (AID 1645843;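 active = z-score of at least 1.8 in each of two replicates, scored against plate mean and spread of sample wells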;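 note: positive z means more ATP and so rescue of galactose-driven cybrid death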); details: complex I mutant cybrid cells, 72 h, stronger effect = higher value
[8] = at 0.000305 µM, OCI-C5x cells, with rucaparib 10 µM, 100% = cells with rucaparib alone
[9] = at 0.000305 µM, OCI-C5x cells, without rucaparib
[10] = at 0.000305 µM, OCI-P5x cells, with rucaparib 20 µM, 100% = cells with rucaparib alone
[11] = at 0.000305 µM, OCI-P5x cells, without rucaparib
[12] = at 0.00122 µM, OCI-C5x cells, with rucaparib 10 µM, 100% = cells with rucaparib alone
[13] = at 0.00122 µM, OCI-C5x cells, without rucaparib
[14] = at 0.00122 µM, OCI-P5x cells, with rucaparib 20 µM, 100% = cells with rucaparib alone
[15] = at 0.00122 µM, OCI-P5x cells, without rucaparib
[16] = at 0.00488 µM, OCI-C5x cells, with rucaparib 10 µM, 100% = cells with rucaparib alone
[17] = at 0.00488 µM, OCI-C5x cells, without rucaparib
[18] = at 0.00488 µM, OCI-P5x cells, with rucaparib 20 µM, 100% = cells with rucaparib alone
[19] = at 0.00488 µM, OCI-P5x cells, without rucaparib
[20] = at 0.0195 µM, OCI-C5x cells, with rucaparib 10 µM, 100% = cells with rucaparib alone
[21] = at 0.0195 µM, OCI-C5x cells, without rucaparib
[22] = at 0.0195 µM, OCI-P5x cells, with rucaparib 20 µM, 100% = cells with rucaparib alone
[23] = at 0.0195 µM, OCI-P5x cells, without rucaparib
[24] = at 0.0781 µM, OCI-C5x cells, with rucaparib 10 µM, 100% = cells with rucaparib alone
[25] = at 0.0781 µM, OCI-C5x cells, without rucaparib
[26] = at 0.0781 µM, OCI-P5x cells, with rucaparib 20 µM, 100% = cells with rucaparib alone
[27] = at 0.0781 µM, OCI-P5x cells, without rucaparib
[28] = at 0.313 µM, OCI-C5x cells, with rucaparib 10 µM, 100% = cells with rucaparib alone
[29] = at 0.313 µM, OCI-C5x cells, without rucaparib
[30] = at 0.313 µM, OCI-P5x cells, with rucaparib 20 µM, 100% = cells with rucaparib alone
[31] = at 0.313 µM, OCI-P5x cells, without rucaparib
[32] = at 1.25 µM, OCI-C5x cells, with rucaparib 10 µM, 100% = cells with rucaparib alone
[33] = at 1.25 µM, OCI-C5x cells, without rucaparib
[34] = at 1.25 µM, OCI-P5x cells, with rucaparib 20 µM, 100% = cells with rucaparib alone
[35] = at 1.25 µM, OCI-P5x cells, without rucaparib
[36] = at 5 µM, OCI-C5x cells, with rucaparib 10 µM, 100% = cells with rucaparib alone
[37] = at 5 µM, OCI-C5x cells, without rucaparib
[38] = at 5 µM, OCI-P5x cells, with rucaparib 20 µM, 100% = cells with rucaparib alone
[39] = at 5 µM, OCI-P5x cells, without rucaparib
[40] = MELAS cybrid survival, CellTiter-Glo 48 h, stronger effect = higher value
[41] = Rieske KO mouse fibroblast survival, CellTiter-Glo 72 h

Cc1[nH]c(C=C2C(=O)Nc3ccc(S(=O)(=O)Cc4c(Cl)cccc4Cl)cc32)c(C)c1C(=O)N1CCC[C@@H]1CN1CCCC1
active: viability [1, 10] 74% | viability [1, 11] 47.4% | viability [1, 14] 87.5% | viability [1, 15] 57.1% | viability [1, 22] 93.6% | viability [1, 23] 91.6% | viability [1, 26] 96% | viability [1, 27] 89.5% | viability [1, 30] 93% | viability [1, 31] 94.4% | viability [1, 34] 90.6% | viability [1, 35] 87% | viability [1, 38] 1.25% | viability [1, 39] 52.5%
inactive: viability [1, 8] 124% | viability [1, 9] 124% | viability [1, 12] 122% | viability [1, 13] 115% | viability [1, 16] 116% | viability [1, 17] 121% | viability [1, 18] 105% | viability [1, 19] 101% | viability [1, 20] 107% | viability [1, 21] 111% | viability [1, 24] 106% | viability [1, 25] 113% | viability [1, 28] 123% | viability [1, 29] 110% | viability [1, 32] 122% | viability [1, 33] 136% | viability [1, 36] 109% | viability [1, 37] 116%

COc1cc([C@H]2c3cc4c(cc3[C@@H](O[C@@H]3O[C@@H]5CO[C@@H](C)O[C@H]5[C@H](O)[C@@H]3O)[C@H]3COC(=O)[C@H]23)OCO4)cc(OC)c1O
active: viability [1, 10] 99.3% | viability [1, 11] 97.3% | viability [1, 14] 96.5% | viability [1, 15] 90.8% | viability [1, 22] 98.6% | viability [1, 23] 97.4% | viability [1, 25] 95.6% | viability [1, 26] 99.3% | viability [1, 27] 98.6% | viability [1, 28] 75.1% | viability [1, 29] 64.7% | viability [1, 30] 99.1% | viability [1, 31] 82% | viability [1, 32] 72% | viability [1, 33] 61.6% | viability [1, 34] 79.8% | viability [1, 35] 42.6% | viability [1, 36] 38.1% | viability [1, 37] 29.3% | viability [1, 38] 55.2% | viability [1, 39] 26.7%
inactive: viability [1, 8] 115% | viability [1, 9] 108% | viability [1, 12] 108% | viability [1, 13] 103% | viability [1, 16] 123% | viability [1, 17] 100% | viability [1, 18] 101% | viability [1, 19] 101% | viability [1, 20] 112% | viability [1, 21] 103% | viability [1, 24] 106%

NC(=O)c1sc(-n2cnc3ccccc32)cc1OCc1ccccc1Br
inactive: parasite % of control [2] 256% | percent of negative control (+Dex) [3] 101% | z-score [4] -0.075 | z-score [5] 0.164 | z-score [6, 40] -0.754
0.185: z-score [3]
77.6%: liver cell % of control [2]
-0.437: z-score [6, 41]

CC(C)[C@@H]1NC(=O)[C@@H]2C[C@H](NC(=O)c3cccc(Cl)c3)CN2C1=O
-0.848: z-score [6, 41]
active: z-score [6, 40] 9
inactive: z-score [7] -0.675

Cc1cccc(Nc2ncc(-c3ccccc3)o2)c1
79.5%: liver cell % of control [2]
inactive: parasite % of control [2] 180% | z-score [4] -1.25 | z-score [5] 1.33 | z-score [6, 40] 0.673
15.2: z-score [3]
active: percent of negative control (+Dex) [3] 272%
-0.569: z-score [6, 41]

CO[C@H]1C[C@@H]2CC[C@@H](C)[C@@](O)(O2)C(=O)C(=O)N2CCCC[C@H]2C(=O)O[C@H]([C@H](C)C[C@@H]2CC[C@@H](O)[C@H](OC)C2)CC(=O)[C@H](C)/C=C(\C)[C@@H](O)[C@H](OC)C(=O)[C@H](C)C[C@H](C)/C=C/C=C/C=C/1C
active: viability [1, 10] 87.8% | viability [1, 11] 75.2% | viability [1, 12] 99.6% | viability [1, 14] 91.5% | viability [1, 15] 64.8% | viability [1, 16] 94.9% | viability [1, 17] 95.5% | viability [1, 18] 83.5% | viability [1, 19] 62.3% | viability [1, 21] 95.6% | viability [1, 22] 87.8% | viability [1, 23] 62.5% | viability [1, 25] 89.7% | viability [1, 26] 92.1% | viability [1, 27] 60% | viability [1, 29] 97.8% | viability [1, 30] 94.8% | viability [1, 31] 63.9% | viability [1, 33] 99.2% | viability [1, 34] 93.7% | viability [1, 35] 61.2% | viability [1, 38] 65% | viability [1, 39] 61%
inactive: viability [1, 8] 117% | viability [1, 9] 111% | viability [1, 13] 102% | viability [1, 20] 101% | viability [1, 24] 103% | viability [1, 28] 107% | viability [1, 32] 105% | viability [1, 36] 118% | viability [1, 37] 107%

O=C1N[C@@H](CSCc2ccccc2)C(=O)N2CCN(C(=O)Oc3ccccc3)C[C@H]12
-0.171: z-score [6, 41]
inactive: z-score [6, 40] 1.38 | z-score [7] -1.57
